# Many of the other results were omitted from the sample, so hits are more common in it than they were.
# Shiga toxin inh – blocks Shiga toxin action in Vero cells; Vero cells, Shiga toxin protein synthesis inhibition reporter; inhibition, % at 38.7 µM; 290,000 compounds, 9.2% hits; AID 2315; in the data active = inhibition mostly above about 28%, no sharp cut-off; inactive = mostly below about 43%
# FBPA Giardia inh – Giardia lamblia aldolase inhibition; purified Giardia FBPA; Potency, µM (highest dose often 59.6 µM), actives largely listed as inhibitors; 290,000 compounds, 0.71% hits; AID 2451; also: nearly all actives have a fitted effect of over 55% in size
#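 40 nM FBPA preincubated 10 min at RT with compound (up to 57.5 uM final), then substrate plus GAPDH/TPI/NAD/arsenate coupling and diaphorase/resazurin added. Fluorescence read after 20 min at RT, 525/598 nm.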
# LmPK inhibitor – blocks Leishmania mexicana pyruvate kinase activity | purified LmPK, Kinase-Glo ATP luminescence, 1 h | 290,000 compounds, 0.37% hits | Potency, µM (top dose mostly 57.5 µM), hits mostly inhibitors | Q27686
# Target sequence (Q27686 whole entry, looked up): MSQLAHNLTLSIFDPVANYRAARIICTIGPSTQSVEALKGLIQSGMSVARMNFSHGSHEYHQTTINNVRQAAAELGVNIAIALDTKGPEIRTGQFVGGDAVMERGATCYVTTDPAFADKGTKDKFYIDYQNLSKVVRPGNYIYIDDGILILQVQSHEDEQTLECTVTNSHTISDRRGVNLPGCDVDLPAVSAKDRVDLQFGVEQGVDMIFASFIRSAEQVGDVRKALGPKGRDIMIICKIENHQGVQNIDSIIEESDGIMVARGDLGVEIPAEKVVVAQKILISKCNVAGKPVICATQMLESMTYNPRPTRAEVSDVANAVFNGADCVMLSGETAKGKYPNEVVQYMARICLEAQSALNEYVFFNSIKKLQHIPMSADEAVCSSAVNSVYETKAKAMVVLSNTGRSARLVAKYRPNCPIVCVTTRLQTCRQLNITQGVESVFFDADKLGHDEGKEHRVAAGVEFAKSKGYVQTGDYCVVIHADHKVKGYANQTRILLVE
#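 Purified LmPK (0.1 nM) with 0.5 mM PEP and 0.1 mM ADP in imidazole buffer pH 7.2 with MgCl2/KCl, 1 h at room temperature. ATP formed was read by luciferase luminescence and normalized to no-enzyme and uninhibited controls.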
# CHX counter – affects cycloheximide protein synthesis inhibition readout, counter-screen; cell reporter, cycloheximide protein synthesis inhibition counterscreen; max response, %; 300,000 compounds, 12% hits; in the data active = max response mostly above about 13%, no sharp cut-off; inactive = mostly below about 14%; also: read at 38.3 µM for the half of the compounds with a filed dose
# RE007 growth inh – less growth of the S. pombe RE007 Vpr strain | S. pombe RE007 Vpr strain, BacTiter-Glo ATP luminescence, 24 h | Potency, µM (doses to about 92.2 µM), actives largely listed as inhibitors | 360,000 compounds, 0.21% hits | AID 651644; active = well fitted falling curve with a large enough effect; inconclusive = small, poorly fitted or top-dose-only effect; inactive = no such curve, though single readings can be large or run the other way; also: nearly all actives have a fitted effect of over 50% in size
#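 Fission yeast strain RE007, carrying one chromosomally integrated HIV-1 vpr copy, was seeded at OD 0.01 in PMG+AL medium with 23 nL pinned compound. After 24 h at 30 °C and 99% humidity, viability was read by BacTiter-Glo luminescence.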
# Tb PYK inh – T. brucei pyruvate kinase inhibition; Potency, µM (series often up to 76.8 µM), most hits filed as inhibitors; Q57TT1; 410,000 compounds, 0.12% hits; AID 624173; TbPYK enzyme, Kinase-Glo Plus ATP luminescence, 45 min; also: nearly all actives have a fitted effect of over 50% in size
#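 Readout: single end-point luminescence (Kinase-Glo Plus, 10 min). Reaction conditions were TbPYK/substrate plus 130 uM ADP, 45 min at RT, pH 7.2 TEA buffer. No-enzyme wells served as controls, and data were normalized before concentration-response fitting.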
# A number is an active result; – = inactive; ? = inconclusive; · = no result shown; + = active, no number; [ ] = another dose, or the depositor's remark. Unless noted, calls follow the shape of the dose curve; as a rule, active = well fitted curve in the direction sought with a large enough effect; inconclusive = small, poorly fitted or top-dose-only effect, or another doubt; inactive = no such curve, though single readings can be large; an effect the other way counts as inactive or inconclusive.
SMILES,Shiga toxin inh,FBPA Giardia inh,LmPK inhibitor,CHX counter,RE007 growth inh,Tb PYK inh
CCC(NC(=O)c1cc(COc2c(F)cccc2F)on1)c1ccncc1 (stereo unspecified),–,·,–,–,–,–
O=C(c1cccc(F)c1)N1CCC(c2c[nH]c3ccccc23)(c2c[nH]c3ccccc23)CC1,·,·,·,·,·,–
C=CCN1CCN(C(=O)c2cc3c(s2)CCC(CC)C3)CC1 (stereo unspecified),50.3,–,–,36.5,–,–
COc1cc(SC)ccc1C(=O)Nc1ncc(C)s1,–,–,–,–,–,–
Nc1ccn([C@@H]2O[C@H](CNCc3ccc(Oc4cc(-n5cccn5)ncn4)cc3)[C@@H](O)[C@H]2O)c(=O)n1,·,·,·,·,–,–
Cc1ccc(C(c2nnnn2CCc2ccccc2)N2CCC(C)CC2)cc1 (stereo unspecified),–,–,–,15,–,–
Cc1nc([N+](=O)[O-])cn1CC(=O)c1ccc(Br)cc1,·,·,·,·,–,–
CCCCCn1c(=O)c(C(=O)Nc2ccccc2S(N)(=O)=O)c(O)c2ccccc21,84,–,–,17,–,–
Cc1ccc(NC(=O)C(=O)NCC(c2cccnc2)N2CCN(Cc3ccccc3)CC2)cc1 (stereo unspecified),·,·,·,·,·,–
Cc1ccc2c(CC(=O)N3CCN(c4cccc(Cl)c4)CC3)coc2c1C,·,·,·,·,·,–
CC(=O)Nc1ccccc1C(F)(F)F,–,–,–,–,–,–
Cc1cc(C)cc(NC(=S)N2CCCC2)c1,–,·,–,–,–,–
O=C1C=CC(O)(c2cc(=O)c3c(O)cc(O)cc3o2)C=C1,93,–,–,45,–,–
COc1cccc(-c2nccc(NCc3ccccc3)n2)c1,·,–,·,·,·,·
Cc1c(C(=O)N/N=C/C(C)C)[nH]c2c([N+](=O)[O-])cccc12,–,–,–,–,–,–
O=C1CC2(CCCC2)CC(=O)N1CCCCNC[C@H]1COc2ccccc2O1,·,–,·,·,·,·
C=CCOC(=O)N[C@H](/C(C(=O)OC)=C(\C)NCc1ccccc1)c1ccc2c(c1)OCO2,·,–,·,·,·,·
Cc1nnc(NC(=O)c2ccc3ccccc3c2)s1,74,·,–,31,–,–
COc1ccc(/C=N/NC(=O)c2cnccn2)c(OC)c1OC,–,–,–,–,–,–
O=C1C(NS(=O)(=O)c2ccc(Br)cc2)=C(N2CCCCC2)C(=O)c2ccccc21,–,?,–,–,–,–
COc1ccc(C(=O)Nc2cc(-c3nc4ccccc4s3)ccc2OC)cc1,·,·,·,·,·,–
N#Cc1c(NC(=O)c2cnccn2)sc2c1CCCC2,75,?,–,66,–,–
COC(=O)COc1cc(Br)c(/C=C2/SC(=O)N(CC(=O)N3CCCC3)C2=O)cc1OC,–,·,–,–,–,–
CCOc1ccc(NC(=O)CN(C)S(=O)(=O)c2cccs2)cc1,–,–,–,–,–,–
CN(C)c1nc(NCc2ccccc2)nc(N/N=C/c2ccccc2F)n1,–,–,–,–,·,·
SMILES,Shiga toxin inh,FBPA Giardia inh,LmPK inhibitor,CHX counter,RE007 growth inh,Tb PYK inh
O=C(NCc1cccs1)c1cc2c(s1)-c1ccccc1OC2,–,–,–,20.0,–,–
O=c1c(Br)c(N2CCCC2)cnn1-c1ccccc1,81,–,–,47,–,–
Cc1ccccc1NC(=O)Nc1nc(C(N)C2CCCCC2)cs1 (stereo unspecified),·,·,·,·,–[18.4 µM],–
Cc1ccc(NC(=O)N2CCCCC2)cc1NC(=O)N1CCCCC1,–,–,–,–,·,–
CSc1ccccc1OCc1cc(C(=O)NCc2cccc(C)n2)no1,99.5,–,–,80.2,–,–
O=[N+]([O-])c1cccc(/C=N/NC2=NCCCCC2)c1,62,–,–,36,–,–
COc1ccc(N=C2C(=Nc3ccc(OC)cc3)N(c3ccc(OC)cc3)C(=S)N2C(=O)c2ccc(OC)cc2)cc1,42,–,–,14,–,–
COc1ccc(C(=O)CC(=O)C(=O)Nc2ccccc2)cc1,–,–,–,–,–,–
Cc1ccc(Cc2c(-c3ccccc3)nc3cc(C)c(Br)c(C)n23)cc1,·,·,·,·,–,–
CCCCCCCC#Cc1ccccc1/C=N/S(=O)c1ccc(C)cc1 (stereo unspecified),–,–[12.9 µM],–,–,?,20µM
Cc1ccsc1/C=C/c1ccc2ccccc2n1,67.0,–,?,27.8,–,–
CCCc1ccc(-c2cc(C(=O)Nc3ccc([N+](=O)[O-])cn3)c3ccccc3n2)cc1,17,–,–,21,–,–
COc1cccc2oc(SC)cc(=O)c12,+,–,·,–,·,·
O=[N+]([O-])c1ccccc1/C=N/Nc1nccnc1Cl,124,–,?,50,–,–
CCCCN1C(=O)C(NC(=O)C2CC2)(C(F)(F)F)C2=C1CC(C)(C)CC2=O (stereo unspecified),–,–,–,–,–,–
Cc1ccc(-c2noc(CCC(=O)NC3CC3)n2)cc1,–,–,–,19.8,–,–
CC(C)(C)c1ccc(-c2nc(C=O)c3ccccn23)cc1,–,–,–,38.9,–,–
C/C(=N\NC(=O)c1cc(-c2ccc(C)s2)[nH]n1)c1ccco1,66.1,–,–,39.2,–,–
O=C1c2ccccc2C(=O)N1c1cccc(-c2csc(Nc3ccc4c(c3)OCO4)n2)c1,70.8,–,–,20.4,·,·
Cc1ccc(S(=O)(=O)Nc2ccc(O)c3ccccc23)c(C)c1,–,?,8.9µM,–,–,–
COc1c(C)cc(C(=O)C2CCCN(C(=O)c3csc(C)n3)C2)cc1C (stereo unspecified),–,–,–,–,–,–
CCOC(=O)C1CCN(C(=O)Cn2nc(CC)n3c(cc4occc43)c2=O)CC1,·,·,·,·,·,–
COC(=O)c1c(C)[nH]c(/C=N/Nc2ccccc2)c1C,–,–,–,20.5,–,–
Cc1ccc2nc3sc(C(=O)Nc4c(C)[nH]c(=O)[nH]c4=O)c(N)c3cc2c1,–,–,–,31,–,–
CCc1nccn1CCC(=O)NC1CCCc2c1cnn2-c1ccc(F)cc1F (stereo unspecified),–,·,–,–,–,–
SMILES,Shiga toxin inh,FBPA Giardia inh,LmPK inhibitor,CHX counter,RE007 growth inh,Tb PYK inh
O=C(O)c1ccc(CSc2nnc(COc3ccccc3)o2)cc1,–,–,–,–,–,–
COC(=O)[C@H](Cc1ccccc1)NC(=O)c1cc(COc2c(F)cccc2F)on1,67,–,–,52,–,–
O=C(NCc1ccc(F)cc1)c1ccc2c(c1)nc1n2CCCCC1,·,·,·,·,·,–
CC(=O)Nc1ccc(NC(=O)CSc2nc3[nH]ncc3c(=O)n2-c2ccccc2)cc1,–,–,–,–,–,–
O=C(c1cc(COc2ccc(F)cc2Cl)on1)N1CCCCC1c1cccnc1 (stereo unspecified),37.8,–,–,25.0,–,–
Nc1nc(-c2ccc3c(c2)NC(=O)CO3)cs1,–,–,–,–,–,–
